# From PubChem BioAssay
# This is a sample that favours compounds with a hit; in the whole collection about 6.1% have one here.
# D1 ag = human D1 receptor agonism; P21728; HEK293 T-REx D1 cells, calcium flux, agonist mode; activation, % at 2 µM; 360,000 tested, 1% active; AID 504660; in the data active = activation above about 30%
# Target sequence (P21728 whole entry, looked up): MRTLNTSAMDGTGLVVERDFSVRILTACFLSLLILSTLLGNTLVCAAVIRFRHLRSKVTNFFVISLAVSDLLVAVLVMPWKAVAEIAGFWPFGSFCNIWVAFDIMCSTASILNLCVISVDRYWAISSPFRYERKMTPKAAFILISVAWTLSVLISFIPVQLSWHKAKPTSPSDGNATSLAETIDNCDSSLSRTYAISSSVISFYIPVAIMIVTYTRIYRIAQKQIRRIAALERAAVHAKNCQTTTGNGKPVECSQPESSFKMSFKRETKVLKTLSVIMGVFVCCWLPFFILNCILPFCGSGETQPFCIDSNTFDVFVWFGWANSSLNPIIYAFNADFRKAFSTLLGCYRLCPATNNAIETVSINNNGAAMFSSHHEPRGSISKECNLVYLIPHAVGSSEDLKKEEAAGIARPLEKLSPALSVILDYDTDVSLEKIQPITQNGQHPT
#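 Inducible HEK293 T-REx D1 cells, force-coupled to calcium signalling, were plated at 4000 cells/well with tetracycline and held overnight at 30 C. After no-wash calcium dye loading, compound-evoked calcium rise over 180 s flagged agonists.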
# D1 antagonist = antagonists of human D1 dopamine receptor. P21728. HEK293 TREx D1 cells, calcium flux, dopamine EC80; active compounds read low. 360,000 tested, 3.2% active. activity change, negative = inhibition, % at 10 µM; in the data active = activity change below about -30%
#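 Cells carrying a force-coupled, tetracycline-inducible human D1 receptor report calcium flux. Each well gets a 10 s baseline, compound with 180 s monitoring, then an EC80 dopamine stimulus with a second 180 s kinetic read.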
# D3 antag = blocks the human D3 dopamine receptor; P35462; D3R cells, DiscoveRx beta-arrestin luminescence, antagonist mode; active compounds read low; max response, negative = inhibition, %; 360,000 tested, 2.5% active; AID 652054; in the data active = max response below about -50%; inconclusive = no clear call, values can overlap the other calls
#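 Cells plated overnight at 1500 cells/well, then exposed to library compounds with dopamine controls for 90 minutes at 37 degrees C. DiscoveRx reagent added for 30–60 minutes at room temperature; luminescence read, quantitative HTS format.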
# D1 PAM = enhances dopamine response at the human D1 receptor; P21728; HEK293 TREx D1 cells, calcium flux, dopamine EC20 potentiation; potentiation, % at 10 µM; 360,000 tested, 0.036% active; AID 504651; in the data active = potentiation above about 30%
# DRD3 agonist = agonists of human D3 dopamine receptor. P35462. D3R DiscoveRx beta-arrestin cells, luminescence, 90 min. max activation, %. 410,000 tested, 0.58% active. AID 652048; in the data active = max activation above about 30%
#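 Agonist mode: compounds and dopamine controls were applied to plated cells for 90 min at 37 degrees C after an overnight attachment at 1500 cells/well. Luminescent read-out followed 30 - 60 minutes at room temperature with DiscoveRx detection reagent.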
# Numbers stand for hits; 0 = inactive; ? = inconclusive; - = no result shown.
SMILES,D1 ag,D1 antagonist,D3 antag,D1 PAM,DRD3 agonist
CCC(C)NC(=O)C(=O)Nc1c2c(nn1-c1ccccc1)CS(=O)(=O)C2 (centres undefined),0,-,-,0,0
Cc1cn2c(=O)cc(COC(=O)c3cccc(NC(=O)C(C)Oc4ccccc4)c3)nc2s1 (centres undefined),0,0,-,0,0
CC1CCCCN1C(=O)c1ccc2c(c1)N(Cc1ccc(Cl)cc1)C(=O)c1ccccc1S2=O (centres undefined),0,0,-,0,0
Cc1cc(C(=S)N2CCOCC2)c(C)n1-c1ccc(Cl)cc1,0,-31,0,0,0
COc1cccc(/C=C/C(=O)OCC(=O)Nc2ccc(Cl)c(S(=O)(=O)N(C)C)c2)c1OC,0,0,0,0,0
CCOc1ccccc1CNC(=O)C1CCCN(c2ncnc3c2nc2n3CCCCC2)C1 (centres undefined),0,0,0,0,0
O=C(CCn1c(=O)c2cccn2c2cccnc21)NCc1cccc(Br)c1,0,0,-,0,0
COc1ccc(-c2noc(CC(=O)Nc3ccc(Br)cc3C)n2)cc1,0,0,-,0,0
Cn1nccc1NC(=O)Nc1cccc(Cl)c1Cl,0,-33,0,0,0
O=C(/C=C/c1ccc(Cl)cc1Cl)NC(=S)Nc1ccc(CN2CCOCC2)cc1,0,0,-83,0,0
CCOc1ccc(N(C)S(=O)(=O)c2c(C(=O)N3CCC(C)CC3)c(C)n(C)c2C)cc1,0,0,-,0,0
Cc1cccn2c(=O)c(C(=O)NCc3ccccc3Cl)c(O)nc12,0,0,-,0,0
Cc1ccccc1NC(=O)CSc1nc2c(c(=O)n(C)c(=O)n2C)n1Cc1ccccc1F,0,0,-,0,0
COc1ccc(NS(=O)(=O)c2ccc(NC(=S)NC(=O)c3ccc(Br)cc3)cc2)nn1,0,0,-53,0,0
COC(=O)c1cccc(NC(=O)Nc2ccc(Cl)c(Cl)c2)c1,0,0,0,0,0
COc1ccccc1NC(=S)NNC(=O)c1nn(C)c(C)c1Cl,0,-49,-69,0,0
COc1cc(CNCc2ccc(Br)cc2)cc(OC)c1,82,0,0,0,0
CCCn1c2ccccc2c2cnn(CC(=O)Nc3cccc(C(=O)OCC)c3)c(=O)c21,0,0,-,0,0
Cc1ccccc1-c1nc(CN2CCC(C(=O)NCc3ccccc3Cl)CC2)c(C)o1,0,0,-,0,0
O=C(NC1CCN(Cc2ccccc2)CC1)c1cncc(Br)c1,0,0,-86,0,0
COc1ccc(/C=C/C(=O)Nc2nc(-c3cccs3)ns2)cc1,0,0,-,0,0
O=C(Nc1cccc(C(F)(F)F)c1)c1cc(S(=O)(=O)N2CCCC2)c[nH]1,0,0,-,0,0
OC(COCc1ccccc1)CN1CCc2ccccc2C1 (centres undefined),0,0,-65,0,0
O=C(c1ccc(Cl)cc1)C1CCCN(Cc2cccn2-c2ccccn2)C1 (centres undefined),0,0,0,0,0
O=C(NC1CCCc2c1cnn2-c1ccc(F)cc1F)c1ccccn1 (centres undefined),0,0,0,0,0
SMILES,D1 ag,D1 antagonist,D3 antag,D1 PAM,DRD3 agonist
Nc1nc(-c2ccccn2)nc(N)c1Cc1ccccc1F,0,0,0,0,0
OC(COCc1ccccc1)CN1CCN(c2ccccc2F)CC1 (centres undefined),0,0,0,0,51.2
COc1cc(CNCCc2ccccc2F)ccc1OCc1ccc(Cl)nc1,0,0,?,0,0
Cc1nn(C(=O)c2ccccc2)c(C)c1Sc1ccc(Cl)cc1,0,0,-,0,0
c1ccc(CCNCCCOc2cccc3ccccc23)cc1,50,0,-67,0,0
CNC(=O)CCc1nc(-c2ccc(C(C)(C)C)cc2)no1,0,0,0,0,0
CCOC(=O)c1cc(-c2ccccc2)n(CCCC(=O)Nc2cccc(Cl)c2C)c1C,0,-68,-,0,0
COc1ccc(C)cc1Nc1n[n+](-c2ccccc2)c(-c2ccc(OC)c(OC)c2OC)s1,0,-37,?,0,0
O=C(NC(=S)NCCC1=CCCCC1)c1ccc(Br)o1,0,-32,0,0,0
COC(=O)C1=CC(C(=O)c2cccs2)=NN(c2ccc(OC)cc2)C1C(=O)OC (centres undefined),0,0,-56,0,0
C#C[C@]1(OC(C)=O)CC[C@H]2[C@@H]3CCC4=CC(=O)CC[C@@H]4[C@H]3CC[C@@]21C,-,-,-,-,0
COc1ccc(/C(N)=N/OC(=O)C2CCC(=O)N2S(=O)(=O)c2ccc(C)cc2)cc1 (centres undefined),0,-32,0,0,0
CCOC(=O)c1cnc2ccc(OC)cc2c1Nc1ccc2c(c1)OCCO2,0,0,-70,0,0
COCc1nn2cc(-c3ccc(C)cc3)nc2s1,0,0,-,0,0
CN(C)N1C(N)=C(C#N)C(c2cccs2)C2=C1CCCC2=O (centres undefined),0,0,0,0,0
CC(C)Oc1ccccc1OCCCOc1cccc2cccnc12,0,-48,0,0,0
